Assay results published in the OligoGym collection.
Further: reference of the scale not given here.

These sequences were tested against TRIM48 (assay: pooled miR-30 sensor sort-seq; sequence = guide strand). Details: shRNA.
TTCTCTGATTTTCACAAGCTTT gave a sensor-assay potency score (higher = more potent) of -1.29.
For TTCTTTAACAGCTTCTCCCAGT, the sensor-assay potency score (higher = more potent) was -0.186.
TGTCGTTCTTAACACACCCAAG gave a sensor-assay potency score (higher = more potent) of -1.51.
TGCTGTATTGTCTTTATGCATT was tested, and the sensor-assay potency score (higher = more potent) was -1.57.
TTAACAGCTTCTCCCAGTGTTC showed a sensor-assay potency score (higher = more potent) of -1.29.
ATGTCGTTCTTAACACACCCAA gave a sensor-assay potency score (higher = more potent) of -1.03.
In the case of TTTCTTTAACAGCTTCTCCCAG, the sensor-assay potency score (higher = more potent) is reported as -0.688.
AACATCTTCTTTGTCTCCCTGT was tested, and the sensor-assay potency score (higher = more potent) was 0.214.
For TTTCTCTGCTGTATTGTCTTTA, the sensor-assay potency score (higher = more potent) was -0.0647.
Sequence TTCTCAAATCTCCACATCGGAA has a sensor-assay potency score (higher = more potent) of -1.49.
Work on TTCTCTGCTGTATTGTCTTTAT yielded a sensor-assay potency score (higher = more potent) of -1.43.
With AAACCGAACCTATTTGTCCTGT the sensor-assay potency score (higher = more potent) was 0.0588.

What follows are sequences tested against TRIM50 in the same assay as above. Details: shRNA.
Sequence TAGTCGAAGCGCTCAGGCTGGC has a sensor-assay potency score (higher = more potent) of -0.915.
In the case of TTGGGCAGGGAGCTGCTGCCGT, the sensor-assay potency score (higher = more potent) is reported as -1.11.
TTCAGCTTGCCCTTACGGCTGG was tested, and the sensor-assay potency score (higher = more potent) was -0.338.
Work on TTGTGGTGGTCCTCATTGCCGA yielded a sensor-assay potency score (higher = more potent) of -1.14.
Work on TCCAACTTGAGAGGCTCCGGGG yielded a sensor-assay potency score (higher = more potent) of -1.47.
In the case of AAAACTTTCCGGAAGAGCCTTT, the sensor-assay potency score (higher = more potent) is reported as -0.209.
Sequence TCATAGTGCAGGTAGAGCCCGA has a sensor-assay potency score (higher = more potent) of -0.353.
With TGCTGTAGTCGAAGCGCTCAGG the sensor-assay potency score (higher = more potent) was -1.06.
TGGAACTTCCGGATGAACTTGT showed a sensor-assay potency score (higher = more potent) of -0.0502.
Sequence TTCGCCCTGCTCATAGTGCAGG has a sensor-assay potency score (higher = more potent) of -1.35.
TTCCGGATGAACTTGTGGTGGT was tested, and the sensor-assay potency score (higher = more potent) was -0.035.
TGAACTTGTGGTGGTCCTCATT showed a sensor-assay potency score (higher = more potent) of -1.36.

The sequences below were run against TRIM54 in the same assay as above. Details: shRNA.
Sequence TTGGAGAACATCTCCAGGCAGA has a sensor-assay potency score (higher = more potent) of -0.654.
TTATTGATCAGCTCCTTGGCCT was tested, and the sensor-assay potency score (higher = more potent) was -0.188.
Work on TTTGGAGAACATCTCCAGGCAG yielded a sensor-assay potency score (higher = more potent) of -0.659.
AACAACTGCTTCTGCCTCCGGC showed a sensor-assay potency score (higher = more potent) of -0.512.
With TTGTCCTCGATAGTCTGGCACA the sensor-assay potency score (higher = more potent) was -1.37.
TCGCTGAGCTCACTCTTCTGGC was tested, and the sensor-assay potency score (higher = more potent) was -0.97.
In the case of TTTAACAACTGCTTCTGCCTCC, the sensor-assay potency score (higher = more potent) is reported as 0.72.
With TTGCCTGCCACCAGCATCGCGA the sensor-assay potency score (higher = more potent) was -1.1.
With TGGTTTGGAGAACATCTCCAGG the sensor-assay potency score (higher = more potent) was -1.46.
For TAACAACTGCTTCTGCCTCCGG, the sensor-assay potency score (higher = more potent) was -0.255.
Sequence TAGTCTGGCACACCTCCTCCAT has a sensor-assay potency score (higher = more potent) of -1.55.
TCCATCTGTGTGATCACTGCTT showed a sensor-assay potency score (higher = more potent) of -0.164.
